This is an account of results in PubChem BioAssay (NCI).

Experiment in all cases: NCI-60 one-dose screen, 48 h (100 = growth as untreated, 0 = no growth, -100 = all killed)
One assay deals with HCT-15 colon. The note with it: 10 µM.
In another assay the test system is HT29 colon. The note with it: 10 µM.
A further assay has as its system SNB-75 CNS. The note with it: 10 µM.
The test system of a further assay is SNB-19 CNS. Conditions: 10 µM.
For the next assay, the system named is U251 CNS. The note with it: 10 µM unless noted.
For the next assay, the system named is UACC-62 melanoma. The note with it: 10 µM.
The test system of another assay is LOX IMVI melanoma. The note with it: 10 µM unless noted.
A further assay relates to SK-MEL-28 melanoma. The note with it: 10 µM.
In another assay the test system is SK-MEL-2 melanoma. The note with it: 10 µM.
Another assay deals with EKVX NSCLC. The note with it: 10 µM.
The test system of another assay is SN12C renal. Conditions: 10 µM.
Another assay deals with UO-31 renal. Conditions: 10 µM.
The next assay relates to TK-10 renal. Conditions: 10 µM.
Another assay relates to ACHN renal. The note with it: 10 µM.
The next assay has as its system CAKI-1 renal. Conditions: 10 µM.
The next assay concerns A498 renal. The note with it: 10 µM.
The subject of a further assay is CCRF-CEM leukemia. The note with it: 10 µM.
For the next assay, the system named is MOLT-4 leukemia. Conditions: 10 µM.
The next assay has as its system PC-3 prostate. Conditions: 10 µM.

Molecules are shown by their SMILES. Where “and” joins values, the source holds several entries; their conditions need not be identical. Equal entries are not always repeated. About 83,000 compounds went through this panel and 20% of them were active in at least one assay; those are over-represented in the sample as a whole.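 Assay: single dose, 48 h. Readout: percent growth (0 = no net growth; negative = cell death). Active: <10.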 Calls of active or inactive are those of the source.

With `COC(=O)C1C(O)C(C)C(O)C(C)C=C(C)C2=C3C(=C(C)C(=O)c4c(O)c(c(C)c(OC(C)=O)c43)NC(=O)C(C)=C/C=C\C(C)C(O)C(C)C1O)OCO2` (configuration not stated), the growth in the assay on HCT-15 colon is 115% (inactive); in the assay with HT29 colon, 114% (inactive); in the assay with SNB-75 CNS it was 90% (inactive); with SNB-19 CNS it was 109% (inactive); in the assay with U251 CNS it was 110% (inactive); with UACC-62 melanoma, 103% (inactive). Further, the growth is 102% (inactive) with LOX IMVI melanoma; 118% (inactive) in the assay on SK-MEL-28 melanoma; 26.5% (inactive) in the assay with SK-MEL-2 melanoma; 119% (inactive) in the assay with EKVX NSCLC; 99.8% (inactive) in the assay on SN12C renal; 89.3% (inactive) with UO-31 renal. For the same molecule, the growth with TK-10 renal was 118% (inactive); in the assay on ACHN renal it was 104% (inactive); in the assay with CAKI-1 renal, 133% (inactive); with A498 renal, 123% (inactive); in the assay with CCRF-CEM leukemia, 103% (inactive); with MOLT-4 leukemia, 153% (inactive).
Turning to `OCC(O)C(O)C(O)C(/C=N/Nc1ccccc1)=N/Nc1ccccc1` (configuration not stated), the growth in the assay on HCT-15 colon is 75% (inactive); in the assay on HT29 colon, 93.2% (inactive); in the assay on SNB-75 CNS, 66.3% (inactive); in the assay with SNB-19 CNS it was 97.4% (inactive); in the assay on U251 CNS, 90.9% (inactive); with PC-3 prostate, 72.6% (inactive). In addition, the growth in the assay with UACC-62 melanoma is 43.6% (inactive); in the assay with LOX IMVI melanoma, 51.8% (inactive); with SK-MEL-28 melanoma, 103% (inactive); in the assay with SK-MEL-2 melanoma it was 121% (inactive); in the assay with UO-31 renal, 61.1% (inactive); in the assay on TK-10 renal, 91.8% (inactive). The growth in the assay on ACHN renal was 67.5% (inactive); in the assay with CAKI-1 renal, 78% (inactive); with A498 renal it was 43.9% (inactive); with CCRF-CEM leukemia, 75.4% (inactive); in the assay on MOLT-4 leukemia it was 101% (inactive).
As for `C[n+]1c2cc(N)ccc2cc2ccc(N)cc21`, the growth in the assay on HCT-15 colon was 19.6% (inactive) [middle of 4 runs]; in the assay on HT29 colon, 4.57% (active) [middle of 4 runs]; in the assay on U251 CNS it was 1.21% (active) [middle of 4 runs]; with UACC-62 melanoma, -30.5% (active) and -37% (active) and -78.6% (active); in the assay on LOX IMVI melanoma it was 1.35% (active) [middle of 4 runs]; in the assay on EKVX NSCLC it was -23.9% (active) and 5.67% (active) and -26.5% (active). The growth was 6.76% (active) [middle of 4 runs] in the assay with ACHN renal; -22.5% (active) and 9.14% (active) in the assay with CAKI-1 renal; 17.7% (inactive) [middle of 4 runs] in the assay on CCRF-CEM leukemia; 9.49% (active) [middle of 4 runs] with MOLT-4 leukemia.
`O=C1C=C(O)c2ccccc2C1=O.[Ag]`: the growth with HCT-15 colon was 88.2% (inactive); in the assay on HT29 colon, 81.9% (inactive); with SNB-75 CNS, 87.9% (inactive); in the assay on SNB-19 CNS it was 102% (inactive); in the assay with PC-3 prostate it was 78.7% (inactive); with UACC-62 melanoma, 108% (inactive). The growth is 92.3% (inactive) with SK-MEL-28 melanoma; 103% (inactive) in the assay with SN12C renal; 82.9% (inactive) in the assay on UO-31 renal; 157% (inactive) in the assay on TK-10 renal; 95.2% (inactive) in the assay on ACHN renal; 94.4% (inactive) in the assay with CAKI-1 renal. Also, the figures for the growth in the assay on A498 renal, in the assay with CCRF-CEM leukemia and in the assay on MOLT-4 leukemia were 93.3% (inactive), 101% (inactive) and 105% (inactive), respectively.
Regarding `CCO/C=C1\SC(=S)N(c2cccc(O)c2)C1=O`, the growth with HCT-15 colon is 104% (inactive); in the assay with HT29 colon it was 98.5% (inactive); in the assay on SNB-75 CNS it was 74.7% (inactive); in the assay with SNB-19 CNS, 96.3% (inactive); in the assay on U251 CNS, 102% (inactive); in the assay on PC-3 prostate, 98% (inactive). Besides, the growth was 103% (inactive) in the assay on UACC-62 melanoma; 103% (inactive) in the assay on LOX IMVI melanoma; 102% (inactive) in the assay with SK-MEL-28 melanoma; 87.4% (inactive) in the assay with SK-MEL-2 melanoma; 98.1% (inactive) in the assay with SN12C renal; 79.5% (inactive) in the assay on UO-31 renal. Moreover, the growth in the assay with TK-10 renal was 88.3% (inactive); with ACHN renal, 102% (inactive); in the assay with CAKI-1 renal, 98.9% (inactive); with A498 renal, 118% (inactive); with MOLT-4 leukemia, 96.7% (inactive).
In the case of `CCCCCCCCCCCCSC(=NC)NC`, the growth in the assay with HCT-15 colon is -25.5% (active) and -28.8% (active); with HT29 colon it was 0.0905% (active) and 2.56% (active); with SNB-75 CNS it was 74.8% (inactive) and 82.3% (inactive); with SNB-19 CNS it was 42.6% (inactive) and 91.6% (inactive); in the assay with U251 CNS, 8.04% (active) and 34.5% (inactive); in the assay with PC-3 prostate, 42% (inactive) and 67.3% (inactive). The growth is -58.4% (active) and 61.4% (inactive) in the assay on UACC-62 melanoma; -39.5% (active) and 26.8% (inactive) in the assay with LOX IMVI melanoma; 26.8% (inactive) and 68.5% (inactive) in the assay on SK-MEL-28 melanoma; 79.2% (inactive) and 95.8% (inactive) with SK-MEL-2 melanoma; 71.1% (inactive) in the assay with EKVX NSCLC; 35.2% (inactive) and 49.6% (inactive) in the assay on UO-31 renal. In addition, the growth in the assay with TK-10 renal was 62.1% (inactive) and 71.2% (inactive); in the assay with ACHN renal it was 43% (inactive) and 86.4% (inactive); in the assay on CAKI-1 renal it was 45.8% (inactive) and 73.6% (inactive); in the assay with A498 renal, 72.3% (inactive); in the assay on CCRF-CEM leukemia, 23.7% (inactive); with MOLT-4 leukemia, 1.27% (active) and 19.1% (inactive).
In the case of `CN1CCN(CCCN2c3ccccc3Sc3ccc(C(F)(F)F)cc32)CC1`, the growth with HCT-15 colon was 29.3% (inactive); in the assay with HT29 colon, 5.41% (active); with SNB-75 CNS, 52.5% (inactive); with SNB-19 CNS it was 73.8% (inactive); with U251 CNS, 27.9% (inactive); in the assay with PC-3 prostate, 39.8% (inactive). Further, the growth in the assay on LOX IMVI melanoma is 15.3% (inactive); in the assay with SK-MEL-28 melanoma, -45.4% (active); in the assay with SK-MEL-2 melanoma, 88.1% (inactive); with EKVX NSCLC, 66.9% (inactive); with UO-31 renal, 35.1% (inactive); in the assay with TK-10 renal, 66% (inactive). Further, the growth is 46.6% (inactive) in the assay on ACHN renal; 34% (inactive) in the assay on CAKI-1 renal; 70.2% (inactive) with A498 renal; 50.2% (inactive) in the assay on CCRF-CEM leukemia; 37.6% (inactive) in the assay with MOLT-4 leukemia.
